# Source: PubChem BioAssay (NCATS)
# Inconclusive results are not listed. Entries that show only a call come without a potency. Active and inactive are the calls of the source. The call rests on the fitted dose curve. Square brackets hold non-standard residues; d marks the D form. Peptide text beside a SMILES is read from it.
# Assays:
# [1] = Confirmatory qHTS to identify inhibitors of SARS-CoV-2 cell entry (AID 1645844); further: nearly all actives have a fitted effect of over 45% in size
# In short: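 HEK293-ACE2 cells were pretreated 1 h with compound, then infected with MLV-based pseudoparticles bearing C-terminally truncated Wuhan-Hu-1 spike for 48 h at 37C; luciferase luminescence normalized to spike PP and bald PP wells.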
# [2] = Cytotoxicity counterscreen for inhibitors of SARS-CoV-2 cell entry (AID 1645845); settings: outcome: dose series up to 57.1 µM unless noted; further: nearly all actives have a fitted effect of over 50% in size
# In short: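 HEK293-ACE2 cells (Expi293F stably expressing human ACE2) seeded overnight, then compound for 1 h plus 48 h at 37C. Viability as ATP content by luminescence; normalized to wells with cells and media-only wells.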
# [3] = Primary qHTS to identify inhibitors of SARS-CoV-2 cell entry (AID 1645846); settings: SARS-CoV-2 pseudovirus cell entry assay, luminescence; activity change, negative = inhibition: at 57.1 µM (top of the series) unless noted; further: nearly all actives have a fitted effect of over 45% in size
# In short: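 Luminescence readout (Bright-Glo luciferase) 48 h after pseudoparticle addition. HEK293-ACE2 cells, 1500/well; compound pre-incubation 1 h; Normalized to spike PP and bald PP.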
# [4] = VSVG counterscreen qHTS to identify inhibitors of SARS-CoV-2 cell entry (AID 1645847); further: nearly all actives have a fitted effect of over 65% in size
# In short: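 HEK293-ACE2 cells (Expi293F stably expressing human ACE2) were pretreated with compound for 1 h at 37 °C, then infected with MLV-based VSV-G pseudotyped particles for 48 h. Luciferase luminescence was normalized to VSV-G PP and bald PP wells.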
# Potency means the concentration at half of the fitted maximal effect.
smiles,measurement,setting,value
CS[C@H]1SC[C@@H]2C(=O)N(C)[C@H](C(C)C)C(=O)OC[C@H](NC(=O)c3cnc4ccccc4n3)C(=O)N[C@H](C)C(=O)N(C)[C@H]1C(=O)N(C)[C@H](C(C)C)C(=O)OC[C@H](NC(=O)c1cnc3ccccc3n1)C(=O)N[C@H](C)C(=O)N2C,Potency,[1],0.0086 µM (active)
same,Potency,[2],inactive
same,"activity change, negative = inhibition",[3],-94.2%
CC(=O)c1ccc2c(c1)c1cc(C(C)=O)ccc1n2CCNC(C)C,Potency,[1],0.0541 µM (active)
same,Potency,[4],0.136 µM (active)
COc1cc(F)ccc1-c1ncnc(Nc2cccc(CS(C)(=N)=O)c2)n1 (stereo unspecified),Potency,[1],3.83 µM (active)
same,Potency,[4],4.29 µM (active)
O=C(NCc1cccc(O)c1)Nc1nc(-c2ccncc2)cs1,Potency,[2],inactive
Cc1cc(-n2c(=O)ccc3cnc4[nH]ccc4c32)ccc1F,Potency,[2],inactive
CCNC(=O)Nc1ccc(Oc2ncnc(N)c2/C=N/OC)cc1Cl,Potency,[2],inactive
CCCc1cc(C)[nH]c(=O)c1CNC(=O)c1cc(-c2ccc(N3CCN(C(C)C)CC3)nc2)cc2c1cnn2C(C)C,Potency,[2],inactive
Cc1cc(C)c(CNC(=O)c2cc(-c3ccc(CN4CCOCC4)cc3)cc3c2cnn3C2CCCC2)c(=O)[nH]1,Potency,[2],inactive
COc1cc(N2CCN(C)CC2)ccc1Nc1ncc2c(n1)N(C)c1ccccc1C(=O)N2C,Potency,[2],inactive
O=C(/C=C/N1C[C@H]2C[C@@H]1CN2c1ccccn1)c1ccccc1O,Potency,[2],inactive
O=C(O)/C(S)=C/c1ccc(I)cc1,Potency,[2],inactive
O=C(O)c1ccc(O)c2ncccc12,Potency,[2],inactive
O=C1NC(=O)[C@@H](c2c[nH]c3ccccc23)[C@H]1c1cn2c3c(cccc13)CCC2,Potency,[1],7.64 µM (active)
same,Potency,[4],1.52 µM (active)
C[C@@H]1Cc2c([nH]c3ccccc23)[C@@H](c2c(F)cc(/C=C/C(=O)O)cc2F)N1CC(C)(C)F,Potency,[2],inactive
N#Cc1ccnc(N2C(=O)CC[C@H]2C(=O)N(c2cncc(F)c2)[C@H](C(=O)NC2CC(F)(F)C2)c2ccccc2Cl)c1,Potency,[2],inactive
COc1cc2c(cc1OC(C)C)[C@H](c1ccc(Cl)cc1)N(c1ccc(N(C)CC3CCC(N4CCN(C)C(=O)C4)CC3)cc1)C(=O)C2 (stereo partly specified),Potency,[2],inactive
CS(=O)(=O)c1ccc([C@@H](CC2CCCC2)C(=O)Nc2nccs2)cc1,Potency,[2],inactive
Cc1nnn(C)c1-c1cnc2c3ccc(C(C)(C)O)cc3n([C@H](c3ccccc3)C3CCOCC3)c2c1,Potency,[2],inactive
CC(C)C[C@@H]1NC(=O)[C@@H](C(C)C)NC(=O)[C@@H]2CCCN2C(=O)[C@@H](CC(=O)O)NC(=O)[C@@H](Cc2c[nH]c3ccccc23)NC1=O (cyclo(L[dW][dD]P[dV])),Potency,[2],inactive
O=C(NOCCO)c1cc(CN2OCCCC2=O)c(F)c(F)c1Nc1ccc(I)cc1F,Potency,[2],inactive
CCS(=O)(=O)N1CCN(c2ccc(Nc3ncc(C(N)=O)c(NC4CC4)n3)cc2)CC1,Potency,[2],25.1 µM (active)
COc1ccc(CNC(=O)c2cc(-c3cncc(Cl)c3)cnc2-c2ccccn2)nc1OC,Potency,[2],inactive
CNC(=O)c1cccc(-c2ccc3c(N4CCOC[C@@H]4C)nc(N4CCOC[C@@H]4C)nc3n2)c1,Potency,[1],2.41 µM (active)
same,Potency,[4],2.71 µM (active)
CN1CCN(c2ccc(Nc3ncc4cc(C#N)c(=O)n(C5CCCC5)c4n3)cc2)CC1,Potency,[2],inactive
CCC(C)CNCC(=O)N1CCc2sccc2C1c1cccc(C)n1 (stereo unspecified),Potency,[2],inactive
COCCNCc1ccc(-c2cc3nccc(Oc4ccc(NC(=S)NC(=O)Cc5ccc(F)cc5)cc4F)c3s2)nc1,Potency,[1],3.83 µM (active)
same,Potency,[4],1.36 µM (active)
O=C(C(c1ccccc1)c1ccccc1)N1CCN(CC(O)COc2cccc3ncccc23)CC1 (stereo unspecified),Potency,[2],inactive
Cc1ccc(-c2ccc3ncc4c(c3n2)n(C2CCN(C(=O)[C@H](C)O)CC2)c(=O)n4C)cn1,Potency,[2],inactive
CCOC(=O)C1=CCCCC1S(=O)(=O)Nc1ccc(F)cc1Cl (stereo unspecified),Potency,[2],inactive
O=C(NOCC(O)CO)c1ccc(F)c(F)c1Nc1ccc(I)cc1F (stereo unspecified),Potency,[2],inactive
C=C[C@H]1CN2CCC1C[C@@H]2C(O)c1ccnc2ccc(OC)cc12 (stereo partly specified),Potency,[2],inactive
CNS(=O)(=O)c1ccc2c(c1)/C(=C/c1[nH]c3c(c1CCCN1CCN(C)CC1)CCCC3)C(=O)N2,Potency,[2],inactive
O=C(C[C@@H]1C/C=C\CCC(=O)O[C@H](c2ccccc2)CNC1=O)NCc1ccc(Cl)cc1,Potency,[2],inactive
C/C=C/C/C=C/CCC(=O)[C@H]1O[C@H]1C(N)=O,Potency,[2],inactive
CC1(C)CN(C(=O)c2ccc(-c3cccc4nc(NC(=O)C5CC5)nn34)cc2)C1,Potency,[2],inactive
O=C(Nc1ccc2[nH]nc(-c3ccncc3)c2c1)[C@@H]1CCN(CC(=O)N2CCN(c3ccc(-c4ncccn4)cc3)CC2)C1,Potency,[2],inactive
Cn1ncc(Cl)c1-c1cc(C(=O)N[C@H](CN)Cc2cccc(F)c2)sc1Cl,Potency,[2],inactive
Cc1cc(C)cc(Oc2ccc(CNC(=O)[C@H](C)N)cc2C)c1,Potency,[2],inactive
COc1cc2c3c(n(CCCN4CCOCC4)c(=O)c2cc1OC)-c1cc2c(cc1C3=O)OCO2,Potency,[2],inactive
CCCN(CCC)C(=O)C1=Cc2ccc(-c3ccc(C(=O)N4CCCC4)cc3)cc2N=C(N)C1,Potency,[2],inactive
CN(C)c1cc(NC(=O)CNC(C)(C)C)c(O)c2c1C[C@H]1C[C@H]3[C@H](N(C)C)C(=O)C(C(N)=O)=C(O)[C@]3(O)C(=O)C1=C2O,Potency,[2],inactive
O=C(O)c1ccc(CN2CCC(CN[C@@H]3C[C@H]3c3ccccc3)CC2)cc1,Potency,[2],inactive
same,Potency,[3],inactive
CO[C@H]1/C=C/O[C@@]2(C)Oc3c(C)c(O)c4c(O)c(c(/C=N/N5CCN(C)CC5)c(O)c4c3C2=O)NC(=O)/C(C)=C\C=C\[C@H](C)[C@H](O)[C@@H](C)[C@@H](O)[C@@H](C)[C@H](OC(C)=O)[C@@H]1C,Potency,[2],inactive
same,"activity change, negative = inhibition",[3],-0.679%
Cc1c(F)ccc(C(=O)Nc2cc([N+](=O)[O-])ccc2N2CCN(C)CC2)c1Cl,Potency,[2],inactive
same,"activity change, negative = inhibition",[3],-18.7%
Cc1cccc(-c2nn3c(c2-c2ccnc4ccc(C(N)=O)cc24)CCC3)n1,Potency,[2],inactive
same,"activity change, negative = inhibition",[3],-4.65%
COc1cc(OC)cc(N(CCNC(C)C)c2ccc3ncc(-c4cnn(C)c4)nc3c2)c1,Potency,[2],inactive
CCN1C(=O)CNc2ncc(-c3ccc(-c4ncn[nH]4)nc3C)nc21,Potency,[2],22.4 µM (active)
CCC(=O)NC[C@H](Cc1ccc(OCCc2nc(-c3ccccc3)oc2C)cc1)N/C(C)=C\C(=O)c1ccc(C(F)(F)F)cc1,Potency,[2],inactive
same,"activity change, negative = inhibition",[3],-18.7%
O=C(NCCCNC(=O)c1ccc[nH]c1=O)c1cc(-c2ccccc2)on1,Potency,[2],inactive
same,Potency,[3],inactive
C/C=C1\NC(=O)[C@H]2CSSCC/C=C\[C@H](CC(=O)N[C@H](C(C)C)C(=O)N2)OC(=O)[C@H](C(C)C)NC1=O,Potency,[2],6.31 µM (active)
same,Potency,[3],7.08 µM (active)
O=C(O)CNC(=O)c1nc(Cl)c2ccccc2c1O,Potency,[2],inactive
same,"activity change, negative = inhibition",[3],-5.6%
Nc1ncc(C(=O)NC2CN(C(=O)C3CC3)C2)c2ccc(-c3cccc(F)c3)nc12,Potency,[2],inactive
CC(/C=C/[C@@H]1C[C@]1(C)c1ccc2c(c1)C(C)(C)CCC2(C)C)=C\C(=O)O,Potency,[2],inactive
same,"activity change, negative = inhibition",[3],-10.9%
Nc1ncccc1-c1nc2ccc(-c3ccccc3)nc2n1-c1ccc(C2(N)CCC2)cc1,Potency,[2],31.6 µM (active)
O=C(Nc1cnccc1Cl)N1CCN(Cc2ccc3c(c2)OC(F)(F)O3)CC1,Potency,[2],inactive
CNC(=O)[C@@H](NC(=O)[C@H](CC(C)C)[C@H](O)C(=O)NO)C(C)(C)C,Potency,[2],inactive
Cc1cc(Oc2ccc3nc(COc4ccc(CC5SC(=O)NC5=O)cc4)n(C)c3c2)cc(C)c1N (stereo unspecified),Potency,[2],inactive
CCOC(=N)c1nc2ccc3ncnc(Nc4cc(F)c(F)cc4Cl)c3c2s1,Potency,[2],inactive
same,"activity change, negative = inhibition",[3],-20.9%
CC[C@H](NC(=O)[C@H](C)NC)C(=O)N1C[C@@H](O)C[C@H]1Cc1c(-c2[nH]c3cc(F)ccc3c2C[C@@H]2C[C@H](O)CN2C(=O)[C@H](CC)NC(=O)[C@H](C)NC)[nH]c2cc(F)ccc12,Potency,[2],inactive
CO[C@H]1/C=C/O[C@@]2(C)Oc3c(C)c(O)c4c(O)c(c5c(c4c3C2=O)=NC2(CCN(CC(C)C)CC2)N=5)NC(=O)/C(C)=C/C=C/[C@H](C)[C@H](O)[C@@H](C)[C@@H](O)[C@@H](C)[C@H](OC(C)=O)[C@@H]1C,Potency,[2],inactive
same,Potency,[3],inactive
CN(C)C(N)=NC(=N)N,outcome,[2],inactive [setting not given]
same,outcome,[3],inactive [setting not given]
COC(=O)N(CC(=O)O)Cc1cccc(OCc2nc(-c3ccc(Cl)cc3)oc2C)c1,Potency,[2],inactive
C=C1CCC2[C@](C)(CO)C(O)CC[C@]2(C)C1C/C=C1/C(=O)OCC1O (stereo partly specified),Potency,[2],inactive
C[C@H](NC(=O)CCC(F)(F)F)C(=O)N[C@@H]1C(=O)N(CCO)c2ncccc2-c2ccccc21,Potency,[2],inactive
same,"activity change, negative = inhibition",[3],-2.66%
CC(=O)N1CCN(c2ccc(NC(=O)Cc3cnc(-c4ccnc(F)c4)c(C)c3)nc2)CC1,Potency,[2],inactive
same,"activity change, negative = inhibition",[3],0.388%
Cc1c(NC(=O)OCC2COCCN2)cn2ncnc(Nc3ccc4c(cnn4Cc4cccc(F)c4)c3)c12 (stereo unspecified),Potency,[2],inactive
C1=C/COCc2cc(ccc2OCCN2CCCC2)Nc2nccc(n2)-c2cccc(c2)COC/1,Potency,[2],7.08 µM (active)
same,Potency,[3],3.16 µM (active)
Cc1cc(O)c(-c2ccc([C@@H](C)CN)cc2)c2c1[nH]c(=O)c1sccc12,Potency,[2],inactive
same,"activity change, negative = inhibition",[3],-4.37%
Cc1ccc(NC(=O)Nc2cc(C(F)(F)F)ccc2F)cc1Nc1ccc2c(c1)NC(=O)/C2=C\c1ccc[nH]1,Potency,[2],inactive
Cc1cnc(NC(=O)c2cc(Oc3cnc(C(=O)N(C)C)nc3)c3cc(C)oc3c2)cn1,Potency,[2],inactive
same,"activity change, negative = inhibition",[3],-4.66%
Cc1nc(NC(=O)N2CCC[C@H]2C(N)=O)sc1-c1ccnc(C(C)(C)C(F)(F)F)c1,Potency,[2],inactive
same,"activity change, negative = inhibition",[3],-35.1%
